The results in this text go back to PubChem BioAssay (Tox21).

SMILES strings stand for the structures. “And” between values parts separate entries of the source, which are not always exact repeats. Identical values can stand only once. Results filed as inconclusive are left out. The source holds several records for some structures; these can differ, active in one and inactive in another. The source made the active and inactive calls. The call rests on the fitted dose curve; in most records, active means well fitted curve in the direction sought with a large enough effect in the repeat runs; inconclusive means weak or mixed curves; inactive means no such curve, though single readings can be large; an effect the other way counts as inactive or inconclusive.
Potency means the concentration at half of the fitted maximal effect.

A short description of one experiment: qHTS assay to identify small molecule antagonists of the thyroid receptor (TR) signaling pathway - cell viability counter screen (AID 743064). Further: nearly all actives have a fitted effect of over 50% in size. Conditions: GH3.TRE-Luc viability, CellTiter-Fluor, 24 h; series mostly up to 70.3 µM. The gist of the method: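 GH3.TRE-Luc rat pituitary cells dosed after 4 hr plating, co-stimulated with T3 at 1 nM final, incubated 23.5 h at 37 C. Viability measured in the same wells by CellTiter-Fluor fluorescence after 30 min further at 37 C.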
For `O=C(NC(=O)c1c(F)cccc1F)Nc1cc(Cl)c(Oc2ncc(C(F)(F)F)cc2Cl)c(Cl)c1`, the Potency is 58.5 µM (active).

`CC(C)(CCl)C(=O)Cl`: the Potency entry is “inactive”.

Regarding `C=CC[C@]1(O)CC[C@H]2[C@@H]3CCC4=CC(=O)CCC4=C3C=C[C@@]21C`, the Potency entry is “inactive”.

Turning to `CC(=O)c1cc2c(cc1C)C(C)(C)C(C)CC2(C)C` (configuration not stated), the Potency entry is “inactive”.

In the case of `N#CCC#N`, the Potency is 61.1 µM (active).

As for `NC(=O)C(Cl)(Cl)Cl`, the Potency result was “inactive”.

Take `CO/N=C(/C(=O)OC)c1ccccc1COc1ccccc1C`: the Potency result was “inactive”.

Turning to `O=C(CCl)c1ccc(Cl)cc1Cl`, the Potency was 1.33 µM (active) and 4.33 µM (active) and inactive.

`O=C1c2ccccc2C(=O)C1C(=O)C(c1ccccc1)c1ccccc1`: the Potency result was “inactive”.

Turning to `O=C(CBr)c1ccccc1`, the Potency result was “inactive”.

As for `O=C1NCN(c2ccccc2)C12CCN(CCCOc1ccc(F)cc1)CC2`, the Potency was 13.3 µM (active).

On to `CO/C=C(/C(=O)OC)c1ccccc1COc1cccc(C(F)(F)F)n1`, for which the Potency result was “inactive”.

On to `COCCOCCO`, for which the Potency is 30.6 µM (active).

For the compound `OC(c1ccc(Cl)cc1)(c1ccc(Cl)cc1)c1cccnc1`, the Potency is 61.1 µM (active).

Take `O=C(O)C1(c2ccc3c(c2)OC[C@H](Cc2ccc(-c4ccccc4)cc2)[C@H]3O)CCCC1`: the Potency was 61.1 µM (active).

In the case of `CCOP(=S)(OCC)Oc1cc(Cl)c(Br)cc1Cl`, the Potency entry is “inactive”.

On to `C[N+](C)(C)CCCl`, for which the Potency entry is “inactive”.

Take `O=S1(=O)OC(c2cc(Br)c(O)c(Br)c2)(c2cc(Br)c(O)c(Br)c2)c2ccccc21`: the Potency was 49.9 µM (active).

With `O=C1C(=O)c2cccc3cccc1c23`, the Potency entry is “inactive”.

With `c1cc2ccc3cccc4ccc(c1)c2c34`, the Potency entry was “inactive”.

Regarding `IC(I)=C(I)I`, the Potency was 7.7 µM (active).

The nature of a further experiment: qHTS assay to identify small molecule antagonists of the thyroid receptor (TR) signaling pathway (AID 743065). Further: nearly all actives have a fitted effect of over 55% in size. The settings on record: GH3.TRE-Luc, T3-stimulated luciferase inhibition, 23.5 h; series mostly up to 70.3 µM. The gist of the method: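 GH3.TRE-Luc rat pituitary cells (two TREs driving luciferase) were dosed with compound, then stimulated with 1 nM T3 (final) for 23.5 h at 37 C. ONE-Glo luminescence was the read-out, with CellTiter-Fluor fluorescence as the cytotoxicity counter-screen.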
As for `O=C(NC(=O)c1c(F)cccc1F)Nc1cc(Cl)c(Oc2ncc(C(F)(F)F)cc2Cl)c(Cl)c1`, the Potency was 8.27 µM (active).

Regarding `CC(C)(CCl)C(=O)Cl`, the Potency result was “inactive”.

Consider `C=CC[C@]1(O)CC[C@H]2[C@@H]3CCC4=CC(=O)CCC4=C3C=C[C@@]21C`, for which the Potency was 10.6 µM (active).

On to `CC(=O)c1cc2c(cc1C)C(C)(C)C(C)CC2(C)C` (configuration not stated), for which the Potency result was “inactive”.

For `N#CCC#N`, the Potency was 48.6 µM (active).

For the compound `CO/N=C(/C(=O)OC)c1ccccc1COc1ccccc1C`, the Potency is 3.06 µM (active).

Take `CCCCC(O)(Cn1cncn1)c1ccc(Cl)cc1Cl` (configuration not stated): the Potency was 61.1 µM (active).

With `COc1nn(CSP(=S)(OC)OC)c(=O)s1`, the Potency was 68.6 µM (active).

On to `O=C(CCl)c1ccc(Cl)cc1Cl`, for which the Potency is 1.5 µM (active) and 3.44 µM (active).

As for `O=C1c2ccccc2C(=O)C1C(=O)C(c1ccccc1)c1ccccc1`, the Potency entry is “inactive”.

As for `O=C(CBr)c1ccccc1`, the Potency entry is “inactive”.

Take `O=C1NCN(c2ccccc2)C12CCN(CCCOc1ccc(F)cc1)CC2`: the Potency was 16.8 µM (active).

On to `CO/C=C(/C(=O)OC)c1ccccc1COc1cccc(C(F)(F)F)n1`, for which the Potency was 0.432 µM (active).

For `CCCC(Cn1cncn1)c1ccc(Cl)cc1Cl` (configuration not stated), the Potency is 61.1 µM (active).

On to `O=C(Nc1ccccc1)Nc1ccnc(Cl)c1`, for which the Potency is 27.3 µM (active).

In the case of `COCCOCCO`, the Potency was 48.6 µM (active).

In the case of `CC1(C)CCC(Cc2ccc(Cl)cc2)C1(O)Cn1cncn1` (configuration not stated), the Potency is 61.1 µM (active).

Turning to `OC(c1ccc(Cl)cc1)(c1ccc(Cl)cc1)c1cccnc1`, the Potency was 54.5 µM (active).

`O=C(O)C1(c2ccc3c(c2)OC[C@H](Cc2ccc(-c4ccccc4)cc2)[C@H]3O)CCCC1`: the Potency is 54.5 µM (active).

For the compound `N#Cc1cc(I)c(O)c(I)c1`, the Potency is 27.3 µM (active).

With `C[N+](C)(C)CCCl`, the Potency entry was “inactive”.

In the case of `CN(C)c1ccc(N(C)C)cc1`, the Potency entry was “inactive”.

Consider `O=S1(=O)OC(c2cc(Br)c(O)c(Br)c2)(c2cc(Br)c(O)c(Br)c2)c2ccccc21`, for which the Potency is 28.1 µM (active).

Take `Clc1cc(C(Cl)(Cl)Cl)cnc1Cl`: the Potency is 38.6 µM (active).

In the case of `c1cc2ccc3cccc4ccc(c1)c2c34`, the Potency result was “inactive”.

Take `IC(I)=C(I)I`: the Potency was 6.11 µM (active).
